Values quoted from earlier work as cited in PubChem BioAssay AID977611.
Among all 3,900 compounds or so, about 3,900 (100%) were called active. No cut-off is given here; in the data, nearly all actives have Kd up to about 4200 µM. So high a share suggests a set chosen from earlier hits. The list shows a part of the results.

Assay: PubChem AID 977611
Conditions: PDB protein-ligand complexes, literature Kd

CN(C)c1cc[n+](Cc2ccc(-c3ccccc3)cc2)cc1
Kd (protein: Human choline kinase a1, PDB entry 4cg9): 0.62 µM (active)

CN(C)c1cc[n+](Cc2ccc(-c3ccc(Cn4cnc(=N)c5[nH]cnc54)cc3)cc2)cc1
Kd (protein: CHOLINE KINASE ALPHA, PDB entry 4br3): 1.9 µM (active)

CN(C)c1cc[n+](Cc2ccc(CCCCc3ccc(CN4C=CC(N(C)c5ccc(Cl)cc5)C=C4)cc3)cc2)cc1
Kd (protein: Human choline kinase a1, PDB entry 4cg8): 0.11 µM (active)

CN(C)c1cc[n+](Cc2ccc(CCc3ccccc3)cc2)cc1
Kd (protein: Human choline kinase a1, PDB entry 4cga): 0.4 µM (active)

CC(=O)N[C@@H]1[C@@H](O[C@H]2O[C@H](CO)[C@H](O[C@H]3O[C@H](CO[C@@H]4O[C@@H](C)[C@H](O)[C@@H](O)[C@H]4O)[C@@H](O)[C@H](O)[C@H]3O)[C@H](O[C@@H]3O[C@H](CO)[C@@H](O)[C@H](O)[C@H]3NC(C)=O)[C@H]2O)[C@H](O)[C@@H](CO[C@H]2O[C@H](CO)[C@@H](O)[C@H](O)[C@H]2O)O[C@H]1O
Kd (protein: TAIL SPIKE PROTEIN(D339A mutant), PDB entry 2x6y): 26 µM (active) | Kd (protein: TAIL SPIKE PROTEIN, PDB entry 2x85): 129 µM (active)

CC(=O)N[C@H]1[C@H](O[C@H]2[C@H](O)[C@@H](O)[C@H](O[C@H]3[C@H](O)[C@@H](CO)OC[C@@H]3NC(C)=O)O[C@@H]2C(=O)O)O[C@H](CO)[C@@H](O)[C@@H]1O[C@@H]1O[C@H](C(=O)O)[C@@H](O)[C@H](O)[C@H]1O
Kd (protein: murine cd44 hyaluronan binding domain, PDB entry 4mrd): 428 µM (active)

CC(=O)N[C@@H]1[C@@H](O[C@H]2O[C@H](CO)[C@H](O[C@H]3O[C@H](CO[C@@H]4O[C@@H](C)[C@H](O)[C@@H](O)[C@H]4O)[C@@H](O)[C@H](O)[C@H]3O)[C@H](O[C@@H]3O[C@H](CO)[C@@H](O)[C@H](O)[C@H]3NC(C)=O)[C@H]2O)[C@H](O)[C@@H](CO[C@H]2O[C@H](CO)[C@@H](O)[C@H](O)[C@H]2O)O[C@@H]1O
Kd (protein: TAIL SPIKE PROTEIN(E372Q mutant), PDB entry 2x6w): 0.079 µM (active)

CC(=O)N[C@H]1[C@H](O[C@@H]2[C@@H](O)[C@@H](O)O[C@H](CO)[C@@H]2O[C@H]2O[C@H](CO[C@@H]3O[C@@H](C)[C@H](O)[C@@H](O)[C@H]3O)[C@@H](O)[C@H](O)[C@H]2O)O[C@H](CO)[C@@H](O)[C@@H]1O
Kd (protein: TAIL SPIKE PROTEIN(D339N mutant), PDB entry 2x6x): 210 µM (active)

CC(=O)N[C@@H]1[C@@H](O)[C@H](O[C@@H]2O[C@H](CO)[C@@H](O[C@@H]3O[C@H](CO[C@H]4O[C@H](CO)[C@@H](O)[C@H](O)[C@@H]4O[C@@H]4O[C@H](CO)[C@@H](O)[C@H](O)[C@H]4NC(C)=O)[C@@H](O)[C@H](O[C@H]4O[C@H](CO)[C@@H](O)[C@H](O)[C@@H]4O[C@@H]4O[C@H](CO)[C@@H](O)[C@H](O)[C@H]4NC(C)=O)[C@@H]3O)[C@H](O)[C@H]2NC(C)=O)[C@@H](CO)O[C@H]1NC(=O)C[C@H](N)C(=O)O
Kd (protein: LECTIN, PDB entry 3zyr): 4.6 µM (active)

CC(=O)N[C@H]1[C@H](O[C@@H]2[C@H](O[C@]3(C(=O)O)C[C@H](O)[C@@H](NC(C)=O)[C@H]([C@H](O)[C@H](O)CO)O3)[C@@H](O)[C@H](O[C@H]3[C@H](O)[C@@H](O)[C@H](O)O[C@@H]3CO)O[C@@H]2CO)O[C@H](CO)[C@H](O)[C@@H]1O[C@@H]1O[C@H](CO)[C@H](O)[C@H](O)[C@H]1O
Kd (protein: ECXA, PDB entry 4l6t): 0.032 µM (active)

Nc1c(I)c(C(=O)O)c(I)c(C(=O)O)c1I
Kd (protein: EXTRACELLULAR PROTEIN 6, PDB entry 4b9h): 4.5 µM (active)

N/C=C/CCNCCCN
Kd (protein: Putrescine-binding periplasmic protein (S38T, D39E, S87Y, A182D, D247S, F276W, L348Q mutation), PDB entry 4jdf): 6400 µM (active)

NCCCCNCCCN
Kd (protein: Phospholipase A2 VRV-PL-VIIIa, PDB entry 4qf8): 0.031 µM (active)

COc1ccc2c(CC(=O)O)coc2c1
Kd (protein: Pantothenate synthetase (T2A, E77G mutation), PDB entry 4ddh): 500 µM (active)

NC1NC(=O)c2nc(CNc3ccc(C(=O)N[C@@H](CCC(=O)O)C(=O)O)cc3)cnc2N1 (some centres not stated)
Kd (protein: Folate receptor alpha, PDB entry 4lrh): 0.00019 µM (active) | Kd (protein: Folate receptor beta, PDB entry 4kmz): 0.0027 µM (active)

Nc1nc(N)c2nc(CNc3ccc(C(=O)N[C@@H](CCC(=O)O)C(=O)O)cc3)cnc2n1
Kd (protein: Folate receptor beta, PDB entry 4kn1): 0.144 µM (active)

NC1NC(=O)c2c(CCc3ccc(C(=O)N[C@@H](CCC(=O)O)C(=O)O)cc3)c[nH]c2N1 (some centres not stated)
Kd (protein: Folate receptor beta, PDB entry 4kn2): 0.054 µM (active)

N[C@H](CNc1nc(-c2ccncc2)nc2sc3c(c12)CCCC3)Cc1ccccc1
Kd (protein: PROTEIN KINASE C IOTA TYPE, PDB entry 3zh8): 0.341 µM (active)

O=C(O)CO[P+](O)(O)O
Kd (protein: TRIOSEPHOSPHATE ISOMERASE (A198V, C202A, C222N mutation), PDB entry 4bi6): 113 µM (active) | Kd (protein: TRIOSEPHOSPHATE ISOMERASE (C202A mutation), PDB entry 4bi7): 26.4 µM (active)
